From PubChem BioAssay (NCATS) come the findings set out here.

Structures are written as SMILES. Records with an inconclusive call do not appear. Calls of active or inactive are those of the source. The call rests on the fitted dose curve; in most records, active means well fitted cell-killing curve with a large enough effect; inconclusive means small, poorly fitted or top-dose-only effect, or effect the other way; inactive means no such curve, though single readings can be large or run the other way.
On the % scale 0 is the no-effect control and ±100 the full control effect; potency means the concentration at half of the fitted maximal effect.

The nature of this experiment: qHTS of pediatric cancer cell lines to identify multiple opportunities for drug repurposing: Confirmatory screen for NB-EBc1 cells (AID 1347115).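 Further: cells exposed to compound for 48 h before the viability read; nearly all actives have a fitted effect of over 45% in size.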 Conditions: NB-EBc1 neuroblastoma cells, viability (cytotoxicity); series mostly up to 45.9 µM; activity change, negative = cytotoxic: at the top concentration. The source says: Drug repurposing or repositioning has been offered as a strategy for drug development in oncology programs. This approach has special potential for childhood cancers and other rare or orphan diseases, where the expected return on new drug development has been a disincentive to pharmaceuticals.
In this project we exploit the poly-pharmacology of drugs to discover new indications via phenotypic screening of a panel of 19 well-characterized cell lines derived from solid tumors seen in children and adolescents. The goal is to identify approved drugs with previously unrecognized anticancer properties that has the potential to reveal new mechanisms and biological processes involved in carcinogenesis or drug resistance. We employed a titration-based paradigm (quantitative high-throughput screening or qHTS), where all compounds were tested at multiple concentrations for their effect on cell viability. Concentration-response curves (CRCs) were derived directly from the primary screen, and both potency and efficacy values were used to identify compounds with robust bioactivity profiles. We screened the NIH Chemical Genomics Center (NCGC) Pharmaceutical Collection (NPC) and Mechanism Interrogation Plate (MIPE) small molecule collections of approved and investigational compounds against these cell lines; and measured metabolically active cells after 48 hours of compound treatment as a proxy for cell viability.
Assay Submitter: Nathalia J. Martinez, National Center for Advancing Translational Sciences, National Institutes of Health, Rockville, MD, USA; email: natalia.martinez@nih.gov
[1] Shen, M et al. Quantitative high-throughput phenotypic screening of pediatric cancer cell lines identifies multiple opportunities for drug repurposing. Oncotarget 2017 Dec 19;9(4):4758-4772. PMID 29435139.
The cells were obtained from University of North Carolina (UNC), Pediatric Preclinical Testing Program (PPT), and Coriell Institute (CI).
qHTS cell viability assay:
Cells were assayed in growth media at a density of 500-1,000 cells/well. Five microliters of cells were dispensed into 1,536-well, white, solid-bottom, TC-treated plates (Greiner Bio One) using a multidrop dispenser and incubated at 37 degrees C, 5% CO2, under a humidified atmosphere for 5 hours. Twenty-three nanoliters of compounds and controls (neutral control DMSO or positive control bortezomib at final concentration of 2.3 µM) were subsequently transferred by Kalypsys pintool. For primary screens, the MIPE collection was tested at 11-point dilutions (final concentrations range from 0.78 nM to 46 µM) and the NPC collection at 8-point dilutions (final concentrations range from 0.59 nM to 46 µM). Compounds tested in follow-up screens were assayed at 11-point dilutions. Cells were incubated for 48 hours, followed by addition of 3 µL of CellTiter-Glo (Promega). After a 15 min incubation at room temperature, samples were analyzed for luminescence intensity using a ViewLux High-throughput CCD imager equipped with clear filters.
For orientation: qHTS replaces the single test concentration by a dilution series.
Turning to `CC(C)=CCC/C(C)=C/CC/C(C)=C/C(=O)OCC(=O)[C@@]1(O)CC[C@H]2[C@@H]3CCC4=CC(=O)C=C[C@]4(C)[C@H]3[C@@H](O)C[C@@]21C`, the “activity change, negative = cytotoxic” value is 7.6% (inactive). On the same count and under the same terms, in the case of `CC(=O)O[C@@H]1C(=O)O[C@@H]2[C@H]1OC(=O)[C@@H]2OC(C)=O` it was -7.93% (inactive). As to `O=c1[nH]sc2cc(Cl)ccc12`, the Potency is 20.8 µM (active). `C[C@H]1C[C@H]2[C@@H]3CCC4=CC(=O)C=C[C@]4(C)[C@H]3C(=O)C[C@]2(C)[C@@]1(O)C(=O)CO`: the Potency is 8.27 µM (active).

With `Cc1ccc(C(=O)Oc2ccc(C(O)CNC(C)(C)C)cc2OC(=O)c2ccc(C)cc2)cc1` (stereo not given), the “activity change, negative = cytotoxic” value was -5.96% (inactive). For the compound `N=C(N)c1ccc(OCCCOc2ccc(C(=N)N)cc2)cc1`, the “activity change, negative = cytotoxic” value was 3.01% (inactive).

For the compound `CCC(=O)O[C@]1(C(=O)COC)[C@@H](C)C[C@H]2[C@@H]3CCC4=CC(=O)C=C[C@]4(C)C3(F)[C@@H](O)C[C@@]21C` (stereo not given in full), the “activity change, negative = cytotoxic” value is 9.96% (inactive). Same read-out and setting: in the case of `COc1cc(/C=C/C(N)=O)cc(OC)c1OC` it was -2.34% (inactive). Regarding `CC(C)(C)CC(=O)OCC(=O)[C@@]1(O)CC[C@H]2[C@@H]3CCC4=CC(=O)C=C[C@]4(C)[C@H]3[C@@H](O)C[C@@]21C`, the “activity change, negative = cytotoxic” value was 3.6% (inactive). For `CC[C@@]1(O)C(=O)OCc2c1cc1n(c2=O)Cc2c-1nc1ccccc1c2/C=N/OC(C)(C)C`, the Potency was 0.0052 µM (active). Turning to `C[C@H]1C[C@@H]2[C@H]([C@@H](O)C[C@@]3(C)[C@H]2CC[C@]3(O)C(=O)CO)[C@@]2(C)C=CC(=O)C=C12`, the “activity change, negative = cytotoxic” value was -3.07% (inactive). For the compound `CCN(CC)CC(=O)OCC(=O)[C@@]1(O)CC[C@H]2[C@@H]3CCC4=CC(=O)CC[C@]4(C)[C@H]3[C@@H](O)C[C@@]21C`, the “activity change, negative = cytotoxic” value was 0.693% (inactive). As to `CC(=O)[C@@]1(O)CC[C@H]2[C@@H]3C[C@H](C)C4=CC(=O)CC[C@]4(C)[C@H]3CC[C@@]21C`, the “activity change, negative = cytotoxic” value was -14.1% (inactive). Take `COc1c(C)c2c(c(O)c1C/C=C(\C)CCC(=O)OCCN1CCOCC1)C(=O)OC2`: the Potency is 0.827 µM (active). Regarding `CCc1cc2cc(OC)c(OC)cc2c(Cc2ccccc2)n1`, the “activity change, negative = cytotoxic” value was -4.39% (inactive).

On to `O=[N+]([O-])c1ccc(O)c2ncccc12`, for which the Potency is 7.37 µM (active). The same measure, in the same setting: in the case of `Nc1ccc2cc3ccc(N)cc3nc2c1` it was 13.1 µM (active); in that of `Cc1cc(OCCOCC[N+](C)(C)Cc2ccccc2)ccc1C(C)(C)CC(C)(C)C`, 16.5 µM (active). Regarding `CCCC(=O)O[C@]1(C(=O)COC(=O)CC)CC[C@H]2[C@@H]3CCC4=CC(=O)CC[C@]4(C)[C@H]3[C@@H](O)C[C@@]21C`, the “activity change, negative = cytotoxic” value is 11.7% (inactive).

Take `CC(=O)OCC(=O)[C@@]1(O)[C@H](OC(C)=O)C[C@H]2[C@@H]3CCC4=CC(=O)C=C[C@]4(C)[C@@]3(F)[C@@H](O)C[C@@]21C`: the “activity change, negative = cytotoxic” value was 6.42% (inactive). Same read-out and setting: in the case of `CCCCC(CC)CNC(=O)CC(C)OC(=O)CCC(=O)O` (stereo not given) it was -5.11% (inactive); in that of `CN(C)CCN(Cc1ccsc1)c1ccccn1`, -17.6% (inactive). In the case of `Nc1c2ccccc2nc2ccccc12`, the Potency is 6.57 µM (active). Take `CCC1(c2cnc[nH]2)Cc2ccccc2C1`: the Potency was 20.8 µM (active). As to `CO[C@@H]1[C@@H](OC)[C@H](C)[C@@](O)(CC(=O)O)O[C@H]1[C@H](C)[C@H]1O[C@@]2(CC[C@@](C)([C@H]3CC[C@@](C)([C@@H]4O[C@@H]([C@H]5O[C@](C)(O)[C@H](C)C[C@@H]5C)C[C@@H]4OC4C[C@H](OC)[C@@H](OC)[C@H](C)O4)O3)O2)C[C@H](O)[C@H]1C` (stereo not given in full), the Potency was 1.47 µM (active).
